An excerpt weighted towards active compounds, which were near 0.5% of everything screened.
E coli growth-1: counter-screen for AddAB inhibitors: E. coli growth inhibition. inhibition, % at 11.9 µM. E. coli V3065 growth, OD600 absorbance, 18 h. 330,000 compounds, 0.27% hits;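 active = inhibition above the campaign's mean inhibition across all tested compounds plus 3 SD, cut at about 9.9% in these data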;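 also: uninfected addAB+ strain grown without phage in ampicillin broth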
AddAB inh: less growth of phage-infected E. coli with AddAB; AID 435030; E. coli expressing H. pylori AddAB, absorbance growth; 330,000 compounds, 0.29% hits; inhibition, % at 11.9 µM; in the data active = inhibition above about 12%
E coli growth-2: inhibitors of Escherichia coli growth | OD600, 23 h; active compounds read low | OD600 absorbance (no concentration beside the values) | 330,000 compounds, 0.21% hits;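 active = OD600 absorbance below the run mean of sample wells minus 3.6 SD, in any replicate, cut at about 0.56 in these data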
Tat transport: E. coli Tat transport inhibition | E. coli MC4100 TorA-mCherry Tat export, fluorescence | inhibition, % at 10 µM | 340,000 compounds, 0.036% hits;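 active = mean replicate inhibition at least 50% and at least half of replicates individually reaching 50%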;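 also: exported cargo escapes ClpAP degradation while cytoplasmic cargo is degraded and loses fluorescence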
phage Ecoli inh: E. coli growth loss with phage present; growth absorbance; inhibition, % at 11.9 µM; 360,000 compounds, 0.26% hits; in the data active = inhibition above about 11%
Numbers stand for hits; n = inactive; x = no result given.

SMILES	E coli growth-1	AddAB inh	E coli growth-2	Tat transport	phage Ecoli inh
CC(C)n1ncc2c(C(=O)N3CCN(Cc4ccc(Br)s4)CC3)cc(C3CC3)nc21	n	n	n	52.7	n
CCC1OC(=O)C(C)C(OC2C[C@@](C)(OC)C(O)C(C)O2)C(C)C(OC2OC(C)CC(N(C)C)C2O)[C@](C)(OC)CC(C)C(=O)C(C)C(O)[C@]1(C)O (some centres not stated)	x	x	0.39	x	x
CCC(C)c1ccc(C(C)NC(=S)NC2CCCCC2)cc1 (configuration not stated)	11	n	x	n	n
OC(c1cc(-c2ccc(C(F)(F)F)cc2)nc(C(F)(F)F)c1)C1CCCCN1 (configuration not stated)	n	n	0.494	n	n
Oc1c(CN2CCN(c3ccccc3)CC2)cc(Br)c2cccnc12	n	n	0.465	n	n
O=[N+]([O-])c1cccc(/C=C/c2nc[nH]c2[N+](=O)[O-])c1	11	n	n	n	n
Cc1ccc(C(=O)N2CCCC(CCC(=O)NCc3ccccc3F)C2)cn1 (configuration not stated)	n	n	n	n	n
Cc1cccc2c1Sc1ccc(Cl)cc1CC2N1CCNCC1 (configuration not stated)	n	n	0.39	x	x
O=C(Nc1ccc([N+](=O)[O-])cc1Cl)c1cccc([N+](=O)[O-])c1	x	x	x	x	n
CN1CCC(NCCC(c2ccc(F)cc2)c2ccc(Cl)cc2)CC1 (configuration not stated)	x	x	0.51	n	n
C/C(=N\Nc1ncnc2sc(C)c(C)c12)c1ccccn1	14.3	n	x	n	n
OC(CNCC1CCCO1)Cn1c2ccc(Cl)cc2c2cc(Cl)ccc21 (configuration not stated)	n	n	0.55	n	n
c1ccc2c3c([nH]c2c1)-c1[nH]ncc1CC3	n	n	n	n	n
O=C(NN=Cc1ccc(OC(=O)c2ccccc2Cl)cc1)c1ccc(O)cc1	x	x	n	x	x
C/C=C1\NC(=O)[C@H](CC(N)=O)N(C)C(=O)C([C@@H](C)O)NC(=O)C(CCCc2ccc(OC)cc2)NC(=O)[C@H](C(C)C)NC(=O)/C(=C\C)NC(=O)[C@H](O)[C@@H](C[C@@H](O)CCCCCCC)NC(=O)[C@H](C)NC(=O)CN(C)C(=O)[C@H](CCC(N)=O)NC1=O (some centres not stated)	x	x	0.52	n	n
COc1cc(/C=C/C(O)=C/C(=O)/C=C/c2ccc(O)cc2)ccc1O	10	n	x	n	n
CC1CN(C(C)CO)C(=O)c2cccc(NS(=O)(=O)c3ccccc3)c2OC1CN(C)Cc1ccc(-c2ccccc2)cc1 (configuration not stated)	x	x	n	x	x
Cc1cc(C)cc(N=Cc2ccc([N+](=O)[O-])s2)c1	n	n	0.54	n	n
COc1ccc(Cl)cc1CN1CCOCC1	n	n	n	n	n
COc1cc(C=NNC(=O)Cc2csc(N3CCOCC3)n2)cc(OC)c1O	x	x	n	x	x
CC(=O)Oc1c(I)cc(I)cc1C(=O)Nc1ccc(Cl)cc1	12	n	x	n	n
COC(=O)c1ccc(COc2ccc(C=NNC(N)=S)cc2)o1	x	x	n	x	x
O=C(NCCCn1ccnc1)c1ccc(Cl)c(Cl)c1	n	n	n	n	n
Cc1ccc(C2C3C(=O)N(C)C(=O)C3[C@]3(C)C(=O)N(Cc4ccc(-c5ccccc5)cc4)CC(=O)N23)o1 (some centres not stated)	x	x	n	x	x
O=C(COc1ccc(Cl)cc1)Nc1ncc([N+](=O)[O-])s1	x	x	n	n	n
SMILES	E coli growth-1	AddAB inh	E coli growth-2	Tat transport	phage Ecoli inh
CN1N=C(C=Cc2ccccc2)CCC1=O	x	x	n	x	x
COc1ccc(NC(=O)Nc2ccc3c(c2)C(=O)N(C(C)CO)CC(C)C(CN(C)S(=O)(=O)c2cccs2)O3)cc1 (configuration not stated)	x	x	n	x	x
O=C(NC1CC1)C1=CC(c2ccccc2)CC(OCc2ccc(CO)cc2)O1 (configuration not stated)	x	x	n	x	x
O=C(NC(=S)NNC(=O)c1ccccc1O)c1ccc([N+](=O)[O-])cc1	16.1	n	x	n	n
O=S1(=O)CCC(NC(=S)SCCOc2ccccc2)C1 (configuration not stated)	n	n	0.49	n	n
CCN(c1ccccc1)S(=O)(=O)c1ccc(Cl)c(C(=O)O)c1	n	n	0.55	n	n
Cc1ccc(Nc2cc(C)c3c(O)cccc3n2)cc1C	n	n	0.5	n	n
O=C(Oc1ccc(Cl)c2cccnc12)c1cccnc1	n	n	0.37	n	n
COc1ccc(/C=N/Nc2ncnc(Cl)c2N)cc1OC	n	n	x	n	n
O=C(CCCN1C(=O)S/C(=C\c2ccccc2)C1=O)NNC(=O)c1ccccc1O	n	n	x	n	n
Oc1ccc(F)c2cccnc12	n	n	n	n	n
Cc1ccc2c(c1)sc(-c1ccc(N(C)C)cc1)[n+]2C	n	n	0.32	n	n
O=c1c2ccccc2oc2ccccc12	x	x	x	x	n
CC(C)C[C@@H]1CN=C(N)N1C[C@@H]1CCCN1C[C@@H](C(C)C)N1C[C@@H](Cc2ccccc2)N(CCc2ccc(Cl)c(Cl)c2)C1=N	n	n	0.07	n	n
CC1C(NC(=O)C(=NOC(C)(C)C(=O)O)c2csc(N)n2)C(=O)N1S(=O)(=O)O (configuration not stated)	x	x	0.0585	x	x
COc1ccccc1C=NNC(=O)CNC(=O)c1ccc(S(=O)(=O)N(C)C)cc1	x	x	n	x	x
COc1ccc(/C=C2\SC(=O)N(CCNC(=O)C3CC(=O)N(c4ccccc4)C3)C2=O)cc1 (configuration not stated)	12.0	n	n	n	n
C[n+]1c2n(c3ccccc31)N=C(c1ccc(-c3ccccc3)cc1)CS2	n	n	0.3	n	n
COC1C=CO[C@@]2(C)Oc3c(C)c(O)c4c(O)c(c(C=NN5CCN(C)CC5)c(O)c4c3C2=O)NC(=O)C(C)=CC=CC(C)C(O)C(C)C(O)C(C)C(OC(C)=O)C1C (some centres not stated)	x	x	0.074	x	x
Cc1cc(C(=O)NN=Cc2ccc([N+](=O)[O-])s2)n[nH]1	x	x	0.457	x	x
O=C(c1ccc(O)c(Br)c1)c1cc(Br)ccc1O	x	x	0.39	n	n
O=[N+]([O-])c1nn(-c2ccc3c(c2)OCCO3)n(O)c1=NCCCO	14	n	n	n	n
Cc1cc(C)nc(Nc2cccc(C(F)(F)F)c2)n1	n	n	n	n	n
Nc1nc(-c2ccccn2)nc(N)c1Cc1ccc(Cl)cc1Cl	n	n	0.357	n	n
CC(C)C(CN1CCCC1CN1C(N)=NCC1Cc1ccccc1)N1CC(Cc2ccccc2)N(CCc2ccc(Cl)c(Cl)c2)C1=N (configuration not stated)	x	x	0.046	x	x
SMILES	E coli growth-1	AddAB inh	E coli growth-2	Tat transport	phage Ecoli inh
CCC[C@@H](CN1CCC[C@H]1CN1C(N)=NC[C@H]1CC(C)C)N1C[C@@H]([C@H](C)CC)N(CCCC2CCCC2)C1=N	n	n	0.43	n	n
CC(=O)n1cc(C=NNC(N)=S)c2ccccc21	x	x	n	x	x
Cc1ccc(OCC(=O)Nc2ccc3c(c2)CCC3)c([N+](=O)[O-])n1	n	n	n	n	n
Fc1cccc(NC(=S)Nc2ccc(Br)cc2)c1	n	n	0.49	n	n
CC=C(C)C(=O)Nc1cccc(C2=NOC3(C2)CC(C(N)=O)N(C(=O)C2(C)CC2)C3)c1 (configuration not stated)	x	x	n	x	x
Cc1cc(Nc2ccccc2)nc(NCc2ccccc2)n1	n	n	n	n	n
COc1cccc(NC(=O)Nc2ccc(C)c(Cl)c2)c1	n	n	n	n	n
N#CCc1ccc(NC(=O)/C=C/c2ccc([N+](=O)[O-])o2)cc1	x	x	0.41	n	x
CC(C(=O)NC1C(=O)N2C(C(=O)O)=C(CSc3nnnn3C)CSC12)n1cc(Cl)cn1 (configuration not stated)	n	n	0.5	n	n
CC#CC(CC)c1ccc2ccn(C)c2c1 (configuration not stated)	x	x	n	x	x
CCOC(=O)C1C2COc3ccccc3C2N2C(=O)c3cc(OC)c(OC)cc3NC(=O)[C@@]12C (some centres not stated)	x	x	n	x	x
